Shown are actives, neighbours in structure and some others; about 1.4% of the full set was active somewhere.
Vc quorum ag-1: quorum light induction in luxS cqsA deficient V. cholerae; V. cholerae BH1578 lux reporter, luminescence, 6 h; activation, % at 18.7 µM; hit rate 0.16% among 350,000; AID 588436; in the data active means activation mostly above about 9.7%, no sharp cut-off
SSB-PriA inh: K. pneumoniae PriA-SSBct interaction inhibition | AlphaScreen SSBct-PriA binding, biotinylated peptide | inhibition, % at 33 µM | hit rate 0.6% among 430,000 | AID 1272365; in the data active means inhibition mostly above about 37%, no sharp cut-off; inactive means mostly below about 20%;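 further: plate controls were negative control peptide for no effect and reference peptide for full effect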
PrP 5UTR inh: suppresses PrP 5' UTR mRNA reporter expression; hit rate 0.35% among 340,000; cell-based PrP 5' UTR mRNA reporter, plate reader; inhibition, % (test concentration not listed); AID 488862; in the data active means inhibition above about 52%; further: 0 = median of the neutral control wells
PrPC TRFRET: inhibitors of human cell surface prion protein PrPC; TR-FRET read-out; hit rate 0.43% among 370,000; inhibition, % at 13.8 µM; in the data active means inhibition above about 24%; further: 0% = median of the test wells and 100% = reference compound wells
FadD28 FP inh: M. tuberculosis FadD28 bisubstrate binding inhibition. FadD28 bisubstrate probe binding, fluorescence polarization. inhibition, % at 12.5 µM. hit rate 0.22% among 360,000; in the data active means inhibition above about 8.5%, passing the limit was not always enough
Vc quorum ag-2: inducers of V. cholerae quorum light production without autoinducers. shares compounds with Vc quorum ag-1. V. cholerae BH1578 lux reporter, luminescence, 6 h. activation, % at 50 µM. 620 tested, under 10 active. AID 602243; call rule not given here
PrPC TRFRET cf: confirmation of inhibitors of cell surface human prion protein; shares compounds with PrPC TRFRET; AID 743200; cell surface PrPC level, TR-FRET; inhibition, % at 13.8 µM; hit rate 65% among 1,500; in the data active means inhibition above about 25%
LD9 tox: LD9 cell cytotoxicity, PrPc inhibitor counter-screen. shares compounds with PrPC TRFRET. LD9 cells cytotoxicity, luminescence viability. inhibition, % at 13.8 µM. hit rate 29% among 1,500; in the data active means inhibition above about 9.5%
* = called active by the depositor; i = inactive; x = no result shown.

SMILES	Vc quorum ag-1	SSB-PriA inh	PrP 5UTR inh	PrPC TRFRET	FadD28 FP inh	Vc quorum ag-2	others
CCOC(=O)CSc1nc(C)cc(C)c1C#N	16.7*	-16.4	-20.8	-3.4	0.0	0.0
O=C(NCCN1CCOCC1)c1cccc(NS(=O)(=O)c2ccc(Br)cc2)c1	23.2*	-22.5	-29.3	2.6	-0.6	13.9
O=C(NCCC(=O)N1CCCCC1)c1ccc(Br)cc1	10.8	1.9	-43.2	1.6	-0.4	5.6
COc1ccc(C)c2sc(N(CCN3CCOCC3)C(=O)c3ccc(C)c(C)c3)nc12	x	31.0	x	x	x	x
COc1ccc(OC)c(S(=O)(=O)N2CCC(C(=O)N3CCCC3)CC2)c1	-0.2	0.0	-8.6	-1.3	-0.8	x
COc1ccc2c(c1)cc(C(=O)NN=Cc1c(O)c(C(=O)O)cc3ccccc13)n2C	x	3.7	x	x	x	x
Cc1ccc(C(=O)COc2cc(C)nc3nncn23)cc1	923.3*	-10.6	-9.5	6.8	0.1	i
Cc1ccc(NC(=O)NCCNc2cc(-n3cccn3)ncn2)cc1Cl	x	-16.0	x	x	x	x
Cc1ccc(NC(=O)CN2C(=O)S/C(=C\c3cc(C)n(C)c3C)C2=O)cc1	-0.4	7.5	-20.1	0.5	-1.8	x
Nc1nnc(-c2ccc(Cl)cc2Cl)s1	470.3*	-7.0	-63.9	8.1	-1.3	68.6
Cc1nnc(NC(=O)c2cc(S(=O)(=O)N(C)C)ccc2N2CCCC2)s1	i	-10.1	-15.7	24.8*	0.1	x	PrPC TRFRET cf=24.0;LD9 tox=-3.9
CCCCCCCCn1c(NS(=O)(=O)c2ccc(C)cc2)c(S(=O)(=O)c2ccccc2)c2nc3ccccc3nc21	x	49.8	x	x	x	x
COc1cc(OC)nc(Nc2nc(C(N)c3ccccc3Cl)cs2)n1 (stereo unspecified)	-3.7	x	x	0.0	-2.5	x
CCOC(=O)C1CCN(C(=O)C2c3ccccc3C(=O)N(C)C2c2ccc(OC)cc2)CC1 (stereo unspecified)	16.7*	-3.9	-22.4	5.7	-0.6	1.0
CCN1CCN(C(=O)c2ccc(COc3ccc(Cl)cc3)o2)CC1	12.5	-10.7	-11.2	-3.7	-0.5	1.3
O=C1CCSCC(C(=O)Nc2ccc3c(c2)Cc2ccccc2-3)N1 (stereo unspecified)	x	-6.0	x	x	x	x
CCCCOC(=O)n1c(=O)oc2ccccc21	230.5*	-13.4	-22.3	3.3	-4.0	117.6
COc1ccccc1NC(=O)c1nn(-c2ccc(Cl)cc2)ccc1=O	25.0*	-12.5	-25.6	6.4	0.1	1.3
O=S(=O)(Nc1ccc(-c2ccc(NS(=O)(=O)c3cccs3)cc2)cc1)c1cccs1	x	0.0	x	x	x	x
Nc1nc(-c2cccs2)c(CC(=O)O)s1	-0.4	4.1	-28.6	-8.9	1.1	x
Cn1c(C(=O)NC2CCCCC2)cc2c(=O)n(C)c3ccccc3c21	245.3*	-4.2	-5.5	-5.6	-0.1	i
CCC(C(=O)Nc1cc(F)ccc1F)n1cccc(-c2nc(C3CC3)no2)c1=O (stereo unspecified)	x	-10.0	x	x	x	x
COc1ccc(CC(N)=NOC(=O)Cc2ccccc2)cc1OC	x	-25.5	x	x	x	x
Cc1ccc(C(N)=NOC(=O)/C=C/c2ccccc2)cc1	x	-29.2	x	x	x	x
COc1ccc(N(CC(=O)NCCSc2ccccn2)S(C)(=O)=O)cc1	i	-8.2	-7.3	-0.3	0.2	x
SMILES	Vc quorum ag-1	SSB-PriA inh	PrP 5UTR inh	PrPC TRFRET	FadD28 FP inh	Vc quorum ag-2	others
CCn1c(SCC(=O)Nc2ccc3c(c2)OCCO3)nnc1-c1ccccn1	12.5	-2.8	x	0.8	0.3	0.1
O=C(NC(CO)(CO)CO)c1coc(=O)c(Br)c1	6.2	-13.4	-4.9	45.8*	1.0	x	PrPC TRFRET cf=-4.5;LD9 tox=-3.6
COc1ccccc1NS(=O)(=O)c1cccc(C(=O)NCC(c2ccco2)N2CCCCC2)c1 (stereo unspecified)	14.3	-0.7	-8.1	6.3	-1.6	0.2
Cc1cc(NC(=O)C2CCCN(c3ccc(=O)n(C)n3)C2)n(-c2ccccc2)n1 (stereo unspecified)	x	1.0	x	x	x	x
CCCOc1ccc(-c2nc(C#N)c(N3CCN(CC)CC3)o2)cc1	12.5	21.2	-7.0	0.5	-0.9	14.4
O=S(=O)(Nc1ccc(-c2ccc3nncn3n2)cc1)c1ccccc1Cl	i	-25.0	-2.0	-7.8	-0.7	x
COCC(=O)Nc1cc(C)nn1-c1nc2c(cnn2-c2ccc(C)cc2)c(=O)[nH]1	x	3.0	x	x	x	x
N#CC1=C(N)C(C#N)(C#N)[C@H](c2cccnc2)[C@H]2CN(C(=O)OCc3ccccc3)CC=C12	i	8.9	-18.8	1.1	-2.6	x
O=C(Nc1ccc2nc3n(c(=O)c2c1)CCCCC3)c1cc([N+](=O)[O-])ccc1F	-0.3	4.4	-4.5	-25.8	-0.7	x
CC(C)(Oc1ccc(Cl)cc1)C(=O)Nc1c(-c2ccccc2)nc2ccccn12	x	-3.0	x	x	x	x
O=C(N1CC(Oc2nc3c(Cl)cccc3s2)C1)C1(c2ccccc2)CCOCC1	x	9.0	x	x	x	x
CCOC(=O)c1sc(NC(=S)NC(=O)CC(C)C)cc1C	i	-15.1	-33.2	36.8*	-3.5	x	PrPC TRFRET cf=39.7*;LD9 tox=0.9
CC(=O)Nc1nonc1NC(=O)c1ccc(F)cc1	x	-2.4	-15.9	7.4	-4.3	x
O=C(COc1ccccc1F)N(CCc1ccccc1)Cc1ccccn1	x	6.0	x	x	x	x
Cc1ccc(Oc2nccc(-c3ccc(Cl)cc3)n2)cc1	12.5	-10.2	-38.2	-2.3	1.2	0.1
Cc1ccc(C)c(N2CCN(C(c3ccc(N(C)C)cc3)c3nnnn3C(C)(C)C)CC2)c1 (stereo unspecified)	37.6*	-20.3	-9.8	-0.8	0.5	0.0
COC(=O)c1ccc(NC(=O)C2CCCN(c3ccc(-c4ccc(OC)cc4)nn3)C2)cc1 (stereo unspecified)	x	0.0	x	x	x	x
Cc1cc(Cl)c(S(=O)(=O)NC(C(=O)O)C(C)C)cc1OCC(=O)NC1CCCCC1 (stereo unspecified)	1.4	0.4	-11.7	5.1	-5.6	x
Cn1cnnc1SCCOc1ccc(Cl)cc1	132.1*	-4.3	-32.1	2.8	0.7	91.2
C[C@H](CO)N1C[C@H](C)[C@@H](CN(C)S(=O)(=O)c2ccccc2)Oc2c(NC(=O)Nc3ccc4c(c3)OCO4)cccc2C1=O	109.2*	14.5	2.0	11.6	0.3	10.6
O=C(CSc1ncnc2c1nnn2-c1cccc(Cl)c1)c1ccccc1	x	-6.0	x	x	x	x
CCOc1ccc(OCCNC(=O)c2cccc(C)c2)cc1	x	-5.0	x	x	x	x
CCOC(=O)Nc1ccc2nc3n(c(=O)c2c1)CCCCC3	i	-2.6	-35.1	6.8	-2.2	x
COc1ccccc1CNC(=O)Cn1cnc2c([nH]c3ccc(C)cc32)c1=O	x	1.0	x	x	x	x
CCOc1ccccc1NC(=O)N1CCC[C@@H]1CS(=O)(=O)c1ccccc1	x	-16.0	x	x	x	x
O=c1ncn(-c2cccc([N+](=O)[O-])c2)c2ccccc12	10.8	0.4	-12.2	-12.8	-1.1	x
